HMGR II inh = inhibitors of class II HMG-CoA reductase from Enterococcus faecalis; 0.41% of 190,000 active; purified E. faecalis HMGR, NADPH absorbance 340 nm kinetic; inhibition, % at 10 µM;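 active = inhibition above a set limit, the median over all tested compounds plus 3 SD, cut at about 9.5% in these data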;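 also: enzyme runs in reverse so mevalonate oxidation gives rising NADPH absorbance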
zVAD death inh = L929 zVAD cell death inhibition. AID 1377. 0.38% of 220,000 active. viability rescue, % at 10 µM. L929 zVAD necroptosis rescue, ATP luminescence, 24 h; with zVAD 60 µM;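 active = activation, scaled between plate controls, above about 75%, limit read from the data; inactive = activation under that limit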
ROMK primary = human ROMK K+ channel modulation, primary screen; B-score at 10 µM; P48048; AID 1918; 2% of 130,000 active; Tet-inducible ROMK, thallium flux fluorescence; actives lie on both sides;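 active = signal ratio slope over the read window, or its plate-corrected B-score, at least 3 SD from the plate mean, either direction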;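 also: B-score of the F/F0 ratio slope over 7 to 12 s after thallium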
14-3-3 Bad inh = disrupts binding of bovine 14-3-3 zeta to phospho-Bad peptide. P63103. TR-FRET 14-3-3zeta/Dy647-pBad peptide displacement, 1 h. inhibition, % at 21.7 µM. 0.71% of 220,000 active;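 active = inhibition above about 70%, limit read from the data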
Target sequence (P63103 whole entry, looked up): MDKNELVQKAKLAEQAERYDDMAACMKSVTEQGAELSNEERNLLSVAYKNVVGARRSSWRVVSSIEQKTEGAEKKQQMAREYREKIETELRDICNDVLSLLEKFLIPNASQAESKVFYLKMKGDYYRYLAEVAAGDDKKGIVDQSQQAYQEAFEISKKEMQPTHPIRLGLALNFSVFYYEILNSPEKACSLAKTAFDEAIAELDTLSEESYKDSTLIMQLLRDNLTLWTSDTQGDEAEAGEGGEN
Calpain2 inh = calpain II (pig) inhibition; purified calpain II, fluorogenic peptide substrate, 30 min; inhibition, % at 16 µM; 0.37% of 220,000 active; AID 1236;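 active = inhibition above about 50%, limit read from the data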
TNF necrop inh = blocks TNF-alpha induced death of Jurkat FADD-/- cells | Jurkat FADD-/- TNF necroptosis rescue, ATP luminescence, 24 h; 0 = TNF only, 100 = no-TNF cells | activation (protection from cell death), % at 10 µM | 0.068% of 220,000 active | AID 463075;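 active = activation, meaning protection from cell death, of at least 50% relative to plate controls; inactive = activation below 50%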;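 also: necroptosis triggered by 40 ng/mL TNF-alpha added together with compound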
Hits are given with their value; 0 = inactive; - = no result shown; [ ] = dose if it differs, or a comment. Compounds with a hit are over-represented: about 3% of the library has one in this group of screens.

SMILES	HMGR II inh	zVAD death inh	ROMK primary	14-3-3 Bad inh	Calpain2 inh	TNF necrop inh
Cc1cc(C)nc(S/C=C/C(=O)c2ccccc2F)n1	-	0	-	0	0	0
CC(NC(=O)c1ccco1)C(=O)OC(C)C(=O)NCc1ccccc1 (centres undefined)	0	0	0	0	0	0
CNC(=O)C(=O)NCC1OCCN1S(=O)(=O)c1ccc2c(c1)OCCO2 (centres undefined)	0	0	0	0	0	0
CN1C(=O)C(O)(CC(=O)/C=C\c2ccc3c(c2)OCO3)c2ccccc21 (centres undefined)	11	0	0	0	0	0
Cc1noc(C)c1CSc1nc2ccccc2nc1NS(=O)(=O)c1ccc(Cl)cc1	0	0	-3.1	0	0	0
Cc1ccc(N(CC(N)=O)C2SC(=O)N(C)C2=O)cc1 (centres undefined)	0	0	0	80.4	0	0
COc1ccc(NC(=O)Nc2cccc(OC)c2)cc1	-	0	0	-	-	0
CC(C)NC(=O)Cn1cc(C(=O)COc2ccccc2)c2ccccc21	0	0	0	0	0	0
Cn1c(CO)cnc1SCc1ccc(F)cc1	15	0	0	0	0	0
CSc1cccc(NC(=O)C2CCN(S(=O)(=O)c3ccc(F)cc3)CC2)c1	0	0	-	0	0	0
Brc1ccccc1/C=N/Nc1ccccn1	0	0	0	0	0	0
CSc1nc(-c2ccccc2)[nH]c(=S)c1C(C)=O	0	0	4.73	0	0	0
CC(C)(C)C1CCc2c(sc3ncn(N)c(=N)c23)C1 (centres undefined)	-	0	0	0	0	0
CN(C(=O)C1CCCO1)c1nnc(-c2cnccn2)s1 (centres undefined)	0	0	0	0	0	0
COc1ccc(-c2nnc(-c3cc4c(ccc5ccccc54)oc3=O)o2)cc1	0	0	-	72	0	0
CCN(CC)S(=O)(=O)c1ccc(Cl)c(NC(=O)COC(=O)c2c(C)noc2C)c1	0	0	-	0	0	0
COC(=O)N/N=C/c1cccs1	0	0	0	0	0	0
O=C(Nc1ccccc1N1CCCC1)c1cc2ccccc2o1	0	0	-	0	0	0
CCOC(=O)c1c(NC(=O)N/N=C/c2ccccc2OCC)sc(C(C)=O)c1C	0	0	0	0	0	0
COc1cc(/C=C2\SC(=O)N(CCN)C2=O)ccc1OS(=O)(=O)c1cc(C)ccc1C	0	0	0	84	0	0
Cc1ccccc1-n1c(SCC(=O)N/N=C/c2c(C)nn(-c3ccccc3)c2C)nc2ccccc2c1=O	0	0	0	89	0	0
Nc1[nH]ncc1-c1ccccc1	0	0	0	0	0	0
C/C(=N\Nc1nc(-c2ccccn2)nc2ccccc12)c1ccc(F)cc1	-	0	-	0	0	0
CCOc1cc([N+](=O)[O-])c2nc(N)sc2c1	-	0	-	0	0	0
COc1ccc(C(=O)N2CCCc3ccccc32)cc1	0	0	0	87.8	0	0
SMILES	HMGR II inh	zVAD death inh	ROMK primary	14-3-3 Bad inh	Calpain2 inh	TNF necrop inh
O=C(Nc1ccc2oc(-c3ccccc3)nc2c1)c1ccc2c(c1)OCCO2	0	0	0	0	0	0
O=C(CSc1ccsc1[N+](=O)[O-])Nc1cc(F)ccc1F	0	0	0	83	0	0
Cc1cccc(CSc2nc3ccncc3n2CC(=O)Nc2cc(C)cc(C)c2)c1	12	-	0	0	0	0
COCc1c(CCl)cnc(C)c1O	0	0	0	0	0	0
Cc1nn(Cc2c(F)cccc2Cl)c(C)c1[N+](=O)[O-]	0	0	-	0	0	76
Cc1ccc(NC(=O)c2ccc3nc[nH]c3c2)c(O)c1	16.1	0	0	0	0	0
CC(=O)c1sc(Nc2nc3cc4c(cc3s2)OCO4)nc1C	0	0	0	87.7	0	0
Nn1c(SCC(=O)Nc2ccc3c(c2)OCO3)nnc1-c1ccncc1	0	0	-	0	0	0
CC(=O)N(CC1CCCO1)c1nnc(-c2ccccn2)s1 (centres undefined)	0	0	-	0	0	65
Cc1c(Cl)c(-c2n[nH]c(=S)n2-c2ccc(F)cc2)nn1C	11	0	-	0	0	0
Cc1c(NS(=O)(=O)c2ccc(S(=O)(=O)c3ccccc3)s2)c(=O)n(-c2ccccc2)n1C	-	0	-	0	0	0
O=C(NC1CC1)c1cc2c(s1)-c1ccccc1OC2	0	0	-	0	0	0
CCOCCCNC(=O)CN1CCN(c2ccc(F)cc2)CC1	0	0	-	73.5	0	0
O=C(NCC1CCCO1)c1onc(CSc2ccc(F)c(F)c2)c1C(=O)O (centres undefined)	0	0	-	0	0	0
O=Cc1[nH]c2ccccc2c1N(C(=O)CCl)c1ccc([N+](=O)[O-])cc1	-	0	-2	0	0	0
COCCCNC1=C(Cl)C(=O)c2ccccc2C1=O	-	0	-	0	0	0
CC(C)COC(=O)Nc1nnc(SCCOc2ccccc2)s1	13	0	-	0	0	0
CC(=O)N1CCN(C(=S)Nc2cc(S(=O)(=O)N3CCOCC3)ccc2Cl)CC1	0	0	0	0	0	0
O=C(O)c1cccc(NC(=S)N/N=C/c2ccccc2OCc2cccc(Br)c2)c1	0	0	0	0	55.8	0
O=C(CSCc1ccc([N+](=O)[O-])cc1)NC1CCCCCC1	0	0	0	0	0	63
CO[C@@]1(NC(=O)Cc2cccs2)C(=O)N2C(C(=O)O)=C(COC(N)=O)CS[C@@H]21	0	0	-	73	0	0
COc1ccc(/C=C/C(=O)C(C(N)=O)=C2SCCS2)cc1	0	0	-	0	0	0
O=c1cc(-c2ccc([N+](=O)[O-])cc2)nc2cc(-c3ccc(Cl)cc3)[nH]n12	0	0	-	88.9[fluorescence artefact?]	0	0
Cc1ccc(CNC(=O)CN(C)S(=O)(=O)c2cccs2)cc1	0	0	0	85.7	0	0
CC(C)OC(=O)CSc1nnc(COc2ccc([N+](=O)[O-])cc2)n1C	0	0	0	0	52	0
Cc1ccc(-c2nnc(N3CC(C)OC(C)C3)c3ccccc23)cc1 (centres undefined)	0	0	0	75	0	0
O=C(CCSc1ccccc1)Nc1ccc(OCc2ccccc2)cc1	0	0	-	0	0	0
O=C(O)C1Nc2c(O)cc(Cl)c([N+](=O)[O-])c2C2C=CCC12 (centres undefined)	13.4	0	0	97.0	0	0
c1ccc(Cn2ncc3c(N4CCCCC4)ncnc32)cc1	0	0	-	74	0	0
COc1cc(/C=C2\SC(=S)N(NS(=O)(=O)c3ccc(C)cc3)C2=O)ccc1O	-	0	-	0	0	0

Compound activity (PubChem BioAssay)
